Compound activity from PubChem BioAssay.
TrxR1 inh: blocks rat thioredoxin reductase 1 | recombinant rTrxR1, NADPH fluorescence consumption, selenite substrate | Potency, µM (highest dose often 114 µM), inactives show at the top dose activity change, negative = inhibition, hits mostly inhibitors | 1% of 390,000 active; note: % is set by controls: 0 for no effect and ±100 for the full control effect; nearly all actives have a fitted effect of over 65% in size
Target sequence (O89049 whole entry, looked up): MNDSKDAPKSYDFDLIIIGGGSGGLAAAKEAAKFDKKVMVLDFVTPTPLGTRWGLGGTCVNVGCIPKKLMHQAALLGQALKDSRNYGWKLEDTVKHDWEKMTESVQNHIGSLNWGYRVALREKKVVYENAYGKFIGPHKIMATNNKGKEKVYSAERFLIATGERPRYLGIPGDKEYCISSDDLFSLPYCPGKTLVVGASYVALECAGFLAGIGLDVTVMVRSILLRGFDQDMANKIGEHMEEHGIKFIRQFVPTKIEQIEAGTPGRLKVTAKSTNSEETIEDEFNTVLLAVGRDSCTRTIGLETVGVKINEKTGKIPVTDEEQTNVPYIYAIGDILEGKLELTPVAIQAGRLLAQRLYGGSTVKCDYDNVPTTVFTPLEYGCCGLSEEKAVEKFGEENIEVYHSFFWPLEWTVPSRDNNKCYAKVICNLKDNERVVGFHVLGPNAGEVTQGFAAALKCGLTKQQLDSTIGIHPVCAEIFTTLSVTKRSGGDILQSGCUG
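Rat TrxR1 (90 nM in the dispensed reagent) was pre-reduced with 400 uM NADPH for 5 min at room temperature, then incubated with compound for 15 min. After 400 uM selenite was added, NADPH fluorescence (Ex 340/Em 450 nm) was followed for 8 min.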
HEK293 tox: cytotoxic in the GLP-1 receptor inverse agonist counter-screen. HEK293 cAMP-luciferase reporter cells, luminescence, 24 h. Potency, µM (highest dose often 38.3 µM), for inactives: top-dose activity change, negative = inhibition, hits mostly inhibitors. 0.13% of 410,000 active. AID 624418;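 note: loss of luciferase light is scored as toxicity; % is set by controls: 0 for no effect and ±100 for the full control effect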
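To flag toxic compounds, the library was rerun on cells for 24 hr at 37 deg C and 5% CO2. Viability-linked luminescence was captured 12 min after adding luciferase detection reagent.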
TrxR1 substrate: rat thioredoxin reductase 1 substrate activity | O89049 | purified TrxR1 substrate turnover, NADPH consumption readout | Potency, µM (highest dose often 114 µM), for inactives: at the highest dose activity change, negative = substrate turnover | 0.01% of 390,000 active | AID 588456; note: % is set by controls: 0 for no effect and ±100 for the full control effect; nearly all actives have a fitted effect of over 50% in size
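Rat TrxR1, dispensed at 90 nM, was prereduced with 400 uM NADPH (final) for 5 min at ~22 deg C, then incubated with compound 15 min before 400 uM selenite. A first-read NADPH fluorescence drop versus no-compound background flagged substrates.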
IDH1 R132H inh: inhibitors of human mutant IDH1 R132H; Potency, µM (titrated, usually from 76.6 µM), for inactives: at the highest dose activity change, negative = inhibition, most hits filed as inhibitors; IDH1-R132H enzyme, NADPH consumption, diaphorase/resazurin fluorescence; O75874; 0.093% of 390,000 active; note: % is set by controls: 0 for no effect and ±100 for the full control effect; nearly all actives have a fitted effect of over 65% in size
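IDH1-R132H (0.5 ug/mL dispensed) in pH 7.5 Tris buffer was preincubated 30 min with compound, then given a substrate mix of 0.016 mM NADPH and 2 mM alpha-KG for 80 min at room temperature; remaining NADPH was read by diaphorase/resazurin fluorescence.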
GLP1R ag: activates the human GLP-1 receptor; P43220; HEK293 GLP-1R CRE-luciferase, luminescence, 4-6 h; cells express a hypersensitive GLP-1R form; Potency, µM (top dose mostly 45.6 µM), for the others: at the highest dose activation, most hits filed as activators; 0.007% of 380,000 active; AID 624172; note: % of control where 0% means no effect
GLP-1R inv ag: GLP-1 receptor (human) inverse agonism. 1.6% of 410,000 active. Potency, µM (series often up to 38.3 µM), without a hit: at the top dose activity change, negative = inhibition, most hits filed as inhibitors. P43220. AID 624417. HEK293 GLP-1R CRE-luciferase, luminescence, 24 h; GLP-1R form is constitutively active; note: % is set by controls: 0 for no effect and ±100 for the full control effect; nearly all actives have a fitted effect of over 55% in size
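Inverse agonists were sought by their lowering of basal cAMP reporter luciferase output in HEK293 cells stably carrying constitutively active human GLP-1R, after 24 h compound treatment.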
Starred values were filed as active, the others as inactive; ? = inconclusive; · = no result given; [ ] = remark or other dose. Shown are actives, neighbours in structure and some others; about 2.7% of the full set was active somewhere. Calls come from the whole dose curve; as a rule, active = well fitted curve in the direction sought with a large enough effect; inconclusive = small, poorly fitted or top-dose-only effect, or another doubt; inactive = no such curve, though single readings can be large; an effect the other way counts as inactive or inconclusive. Potency is the fitted concentration of half-maximal effect.

SMILES | TrxR1 inh | HEK293 tox | TrxR1 substrate | IDH1 R132H inh | GLP1R ag | GLP-1R inv ag
Cc1nn(-c2ccc(C(F)(F)F)cn2)c(C)c1Oc1ccccc1O | -6.8% | -29.6% | -11.5% | 7.1% | -0.7% | 7.94µM*
COC(=O)Oc1c(Br)c(=O)oc2ccccc12 | 7.94µM* | -7.5% | -1.9% | 1.7% | -8.1% | 1.1%
CCCOc1ccc(N2C(=O)CC(N(O)c3ccccc3)C2=O)cc1 (configuration not stated) | 7.94µM* | 1.8% | -3.1% | -4.2% | -7.2% | 27.8%
Cc1cccc(-c2c3c(=O)n(C)c(=O)n(C)c3cn2-c2ccccc2O)c1 | -2.8% | -5.7% | -1.5% | 4.6% | 12.3% | 25.9%
CN(C)Cc1c(O)ccc2c1O/C(=C\C=C\c1ccccc1)C2=O | 79.4µM* | 229.0% | -22.5% | -0.4% | 0.9% | 3.6%
COc1ccc(S(=O)(=O)N(CC(=O)Nc2cc(C)ccc2OC)Cc2ccccc2)cc1 | 24.7% | 0.7% | 7.7% | -11.5% | · | ?
CC(C)COCc1ccc(O)c2ncccc12 | -3.7%[57.1 µM] | ? | -2.1%[57.1 µM] | -3.0% | -1.1% | 3.98µM*
O=C(Nc1ccc2c(c1)CCCN2C(=O)c1cccs1)c1ccc(F)c(F)c1 | 5.5%[57.1 µM] | -3.9% | 1.5%[57.1 µM] | 19.0% | · | ?
O=C1C(Cl)=C(NCCc2ccccc2)C(=O)c2ccccc21 | ? | 66.7% | -34.4%[57.1 µM] | 24.7% | 14.7% | ?
O=C(NCc1ccccc1)c1ccc(CNS(=O)(=O)c2ccc(Br)cc2)cc1 | 29.0% | -0.4% | 2.1% | -4.6% | -2.1% | 4.4%
c1ccc2nc(N3CCOCC3)c(N3CCCC3)nc2c1 | 10.7%[57.1 µM] | 2.4% | -9.2% | 6.7% | 14.5% | ?
Cc1ccc(C(NC(=O)C2CCCCC2)c2c(O)ccc3ccccc23)cc1 (configuration not stated) | 16.4% | ? | 8.8% | 2.1% | -26.2% | 4.47µM*
CCN(CCN(C)C)C(=O)Cn1ncc2c([nH]c3ccc(C)cc32)c1=O | 0.3% | -7.8% | 22.5% | -13.2% | · | -7.6%
Cc1cccc(-n2c(CCc3ccccc3)nnc2SCC(=O)c2ccccc2)c1 | -10.2% | ? | -4.9% | 3.1% | -2.2% | 5.01µM*
C=C1C(n2cnc3c(=O)[nH]c(N)nc32)C[C@H](O)[C@H]1CO (some centres not stated) | · | · | · | · | 7.5% | ·
CC(=O)N1CCc2cc(C(=O)CN3CCN(C(=O)c4ccco4)CC3)ccc21 | 15.8µM* | -2.7% | -1.3%[57.1 µM] | -4.3% | 17.2% | 15.7%
COC(=O)c1cc(Cl)cc2c(C)c(C3(O)CCCCC3)[nH]c12 | 7.7%[57.1 µM] | 7.7% | 8.7%[57.1 µM] | -4.5% | 15.6% | 7.08µM*
O=C(NNS(=O)(=O)c1ccc(Cl)cc1)NC1CCCCC1 | 13.0%[57.1 µM] | -4.5% | -6.2%[57.1 µM] | 7.7% | -4.2% | -20.6%
COc1cc(OC)c(-c2c3cc(O)c(=O)cc-3oc3cc(O)c(O)cc23)cc1OC | -13.7% | ? | -15.1% | 11.7µM* | -2.8% | 4.47µM*
CCOC(=O)C1C(=O)C=C(c2ccc(C)cc2)CC1c1ccc([N+](=O)[O-])cc1 (configuration not stated) | 6.4% | 16.7% | 3.0% | 2.0% | -11.8% | 10µM*
N#CC1(Cc2ccc(Cl)cc2)c2ccccc2C=CN1C(=O)c1ccccc1 (configuration not stated) | 4.7%[57.1 µM] | 14.9% | 9.7%[57.1 µM] | 9.6% | -7.9% | 7.94µM*
O=C(OCc1ccccc1)N1CCC2CC1c1cc(NCCc3ccccc3)ccc12 (configuration not stated) | 26.8% | 21.6% | 4.3% | -0.9%[38.3 µM] | -4.5% | 11.2µM*
CCc1ccc(NC(=O)CSc2nc(-c3ccccc3)c(C#N)c(=O)[nH]2)cc1 | 7.4% | -11.2% | 1.7% | 11.5% | · | 13.6%
Cc1ccc(/C=N/Nc2nc(N3CCCCC3)nc(N3CCCCC3)n2)o1 | 14.0%[57.1 µM] | -1.9%[7.66 µM] | 2.4%[57.1 µM] | 2.5% | 11.5% | -26.0%[7.66 µM]
CCCn1c2ccccc2c2cnn(CC(=O)NCC3CCN(Cc4ccccc4C)CC3)c(=O)c21 | -1.4% | 28.6% | -1.7% | 5.7% | · | -12.1%
SMILES | TrxR1 inh | HEK293 tox | TrxR1 substrate | IDH1 R132H inh | GLP1R ag | GLP-1R inv ag
Cc1ccc2c(c1)C(=O)N1[C@H]3c4ccccc4OC[C@@H]3[C@H](c3ccccc3)[C@]1(C)C(=O)N2 | 16.5% | 11.1% | 6.3%[57.1 µM] | -14.5% | -2.5% | 11.2µM*
Cc1ccc(S(=O)(=O)N(CC(=O)Nc2cccnc2)c2cccc(Br)c2)cc1 | 2.3% | 0.0% | -9.3% | 8.9% | 3.8% | 4.47µM*
O=C(CCl)Nc1cccc2ncccc12 | 50.1µM* | ? | -4.4% | 8.3% | -10.9% | -25.8%
Cc1ccc(C(C)NC(=S)NCc2ccc(F)cc2)cc1C (configuration not stated) | 7.3% | -1.2% | -5.1% | -4.8% | 4.8% | 8.91µM*
CCOC(=O)N1CCN(Cc2nc(N)nc(Nc3ccc(OC)cc3)n2)CC1 | -8.6%[57.1 µM] | 3.7% | 6.6%[57.1 µM] | 2.2% | 0.2% | 0.0%
CC(C1CC1)N(Cc1ccccc1)C(=S)Nc1ccccc1 (configuration not stated) | -0.7%[57.1 µM] | -12.8% | -3.6%[57.1 µM] | 0.9% | 13.9% | ?
S=C(Nc1ccccn1)Nc1ccccc1Cl | -42.8% | 6.31µM* | 7.7%[57.1 µM] | 2.5% | 13.8% | ?
Cc1nc2c(sc(=S)n2Cc2ccco2)c(=O)n1CC(=O)Nc1ccc(F)cc1 | 26.8% | 0.9% | 9.9% | -1.4% | 5.4% | -5.0%
Cc1ccc(CNS(=O)(=O)c2cc3c(cc2Cl)NC(=O)CO3)o1 | -1.0%[57.1 µM] | -1.5% | 3.3%[57.1 µM] | 16.8% | · | 4.9%
CN(Cc1ccccc1F)C(=O)c1ccc(Oc2ccccc2)cc1 | 29.0% | -3.9% | 6.7% | 9.1% | 6.3% | ?
C=C(c1ccc2ccccc2n1)c1cccs1 | -11.6% | · | -7.0% | · | · | ·
COC(=O)Cc1nnc(SCC(=O)Nc2ccccc2)c2ccccc12 | 50.1µM* | -8.1% | -5.8% | -8.7% | 4.1% | 4.7%
CC1(C)C2CCC1(C)C(OC(=O)c1ccccc1C(=O)O)C2 (configuration not stated) | 16.7% | -0.4% | 1.3% | 6.1% | -1.8% | ?
OC(CN1CCCC1)Cn1ccc2ccccc21 (configuration not stated) | 11.4% | 23.3% | 1.9% | 6.9% | -0.1% | 9.0%
COc1ccc2[nH]c(C)c(C(=O)CN3CCN(C(=O)c4ccco4)CC3)c2c1 | 28.2µM* | 4.6% | -2.9% | 0.0% | 3.5% | 16.0%
Cc1ccc(-c2onc(C)c2C)cc1S(=O)(=O)N1c2ccccc2CC1C (configuration not stated) | -3.3%[57.1 µM] | 12.0% | -6.1%[57.1 µM] | 0.0% | · | 10µM*
CCCCS/C(N)=N/N=C/c1ccccc1O | 5.5%[57.1 µM] | 2.82µM* | -6.4%[57.1 µM] | -1.0% | 24.6% | ?
